A selection: hits, their analogues and other compounds. The true share with any hit is near 19%.
DT40 TDP1 no CPT: qHTS for Inhibitors of human tyrosyl-DNA phosphodiesterase 1 (TDP1): qHTS in cells in absence of CPT; DT40 Tdp1-/- hTDP1 cells, no CPT, ATP luminescence, 48 h; Potency, µM (titrated, usually from 46.2 µM), for inactives: at the top dose activity change, negative = growth inhibition, hits mostly inhibitors; 420,000 compounds, 15% hits; also: nearly all actives have a fitted effect of over 55% in size
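Growth of hTDP1-complemented DT40 Tdp1-knockout cells is measured by ATP luminescence after at least 48 hr compound exposure at 37 °C, with DMSO substituting for the 20 nM CPT used in the parallel screen.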
HT1080 IDH1KD tx: HT-1080 IDH1 knockdown cell toxicity (counter line); Potency, µM (series often up to 46.1 µM), for the others: at the highest dose activity, negative = toxicity, most hits filed as cytotoxic; 360,000 compounds, 2% hits; HT-1080 IDH1 knockdown viability, ATP luminescence, 48 h;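 also: 0% = DMSO wells and -100% = cell-free medium wells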
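Cytotoxicity counter-line: IDH1KD HT-1080, 48 h, CellTiter-Glo. Curves classed by r2, magnitude and activity.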
KB-3-1 tox: KB-3-1 parental cell cytotoxicity; KB-3-1 viability, CellTiter-Glo ATP luminescence, 72 h; AID 1347075; 400,000 compounds, 1.4% hits; Potency, µM (highest dose often 46.1 µM), usual class: cytotoxic; also: nearly all actives have a fitted effect of over 60% in size
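Here the drug-naive KB-3-1 line serves as comparator for MDR sub-line selectivity; cells received compound titrations, 72 h at 37 °C, then CellTiter-Glo readout.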
KB-V1 MDR tox: kills drug-selected multidrug resistant KB-V1 cells. Potency, µM (series often up to 46.1 µM), hits mostly cytotoxic. KB-V1 MDR cells viability, CellTiter-Glo, 72 h. 400,000 compounds, 3.4% hits; also: nearly all actives have a fitted effect of over 60% in size
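Luminescent ATP read-out (CellTiter-Glo, 10 min) measures survival of drug-selected KB-V1 MDR cells after 72 h, 37 degrees C compound exposure. Medium: phenol-red-free DMEM, 10% FBS. Values from fitted concentration-response curves.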
DT40 TDP1 CPT: DT40-hTDP1 cell growth loss with CPT | AID 686979 | 420,000 compounds, 12% hits | chicken DT40 Tdp1-/-;hTDP1 cells + 20 nM CPT, ATP luminescence, 48 h | Potency, µM (top dose mostly 46.2 µM), for inactives: top-dose activity change, negative = growth inhibition, actives largely listed as inhibitors; also: nearly all actives have a fitted effect of over 55% in size
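Chicken DT40 Tdp1-/- cells complemented with human TDP1, 400 cells/well, exposed to compounds plus 20 nM camptothecin for at least 48 h at 37 C; viability read as ATP content by CellTiter-Glo luminescence.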
HT1080NT lethal: kills 2HG-producing HT-1080-NT fibrosarcoma cells; Potency, µM (series often up to 46.1 µM), for inactives: at the top dose activity, negative = less viability, usual class: cytotoxic; AID 686970; 360,000 compounds, 1.6% hits; HT-1080-NT fibrosarcoma viability, CellTiter-Glo ATP luminescence, 48 h;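 also: NT is the 2HG producing partner of a matched IDH1 knockdown line; 0% = DMSO-treated cells and -100% = media-only wells without cells; nearly all actives have a fitted effect of over 55% in size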
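Read-out is CellTiter-Glo luminescence after 10 minutes at room temperature, following 48 hours' compound treatment of HT-1080-NT cells (750 cells/well, RPMI, 5% FBS, 37 degrees C).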
Numbers without * were called inactive; i = inactive; u = inconclusive; x = no result shown; [ ] = dose if it differs, or a comment. Calls follow the shape of the dose curve; as a rule, active = well fitted curve in the direction sought with a large enough effect; inconclusive = small, poorly fitted or top-dose-only effect, or another doubt; inactive = no such curve, though single readings can be large; an effect the other way counts as inactive or inconclusive. Unless noted, % is scaled to controls: 0 for no effect and ±100 for the full control effect; potency is read from the fitted curve at half-maximal effect.

SMILES	DT40 TDP1 no CPT	HT1080 IDH1KD tx	KB-3-1 tox	KB-V1 MDR tox	DT40 TDP1 CPT	HT1080NT lethal
CCCc1ccc(-c2cc(C(=O)N3CCN(c4ccccn4)CC3)c3ccccc3n2)cc1	18.4µM*	u	u	u	u	-12.3%
COc1ccc(/C=N/N=C2\SC(CC(=O)O)C(=O)N2c2ccccc2)cc1 (configuration not stated)	-13.0%	18.3%	i	i	-2.8%	21.8%
Cc1[nH]nc2c1C(c1cc(Br)cs1)C(C#N)=C(N)O2 (configuration not stated)	5.17µM*	u	13µM*	16.4µM*	4.11µM*	u
Nc1ccc2c(c1)C(=O)CCC2	-21.8%	15.3%	i	i	-7.7%	-3.6%
CC(=O)Nc1ccc(OCCOc2ccc(/C=C3/C(=N)N4C=CSC4=NC3=O)cc2)cc1	10.3µM*	0.4%	i	i	20.6µM*	3.9%
CCOC(=O)C1=C(C)Nc2ncnn2C1/C=C/c1ccccc1 (configuration not stated)	u	u	u	10.3µM*	u	u
COc1ccc(OC)c(S(=O)(=O)NC(=O)C2(C)CCN2C(=O)C2(c3ccc(Cl)cc3)CC2)c1 (configuration not stated)	-3.5%	18.4%	i	i	-4.5%	3.2%
CCC1CN(Cc2cn[nH]c2-c2ccc(OC)cc2)Cc2cc(OC)ccc2O1 (configuration not stated)	u	x	x	x	-4.2%[9.04 µM]	x
CC(=O)c1cc(-c2ccccc2)n(CC(=O)NC(C)(C)C)c1C	-4.3%	0.0%	i	i	-2.4%	1.9%
Cc1nn(CC(=O)NCCCN2CCC(N3CCCCC3)CC2)c(=O)c2cc(-c3ccccc3)nn12	4.11µM*	-0.6%	u	u	7.31µM*	-4.9%
CC(C)(C)Nc1nc(N2CCCC2)nc(N2CCCC2)n1	16.4µM*	-15.4%	u	i	u	-0.5%
CCCOc1cccc(C(=O)Nc2ccc(-c3nc4ccccc4o3)cc2)c1	13µM*	x	i	i	u	x
CN(CCc1ccccc1)C(CCc1ccccc1)C(=O)Nc1ccc2c(c1)OCCO2 (configuration not stated)	u	-17.5%	i	u	u	-14.2%
O=C(O)/C=C/C(=O)NC1CC1	5.0%	14.3%	i	u	2.1%	0.3%
CCOC(=O)c1c(NC(=O)/C=C/c2ccc3c(c2)OCO3)sc(C)c1CC	u	-5.7%	20.6µM*	i	-18.0%	-1.8%
COC(=O)/C=C1\OCc2cc(OC)c(OC)cc21	-2.2%	20.4%	i	i	8.7%	u
Cc1cccn2c(=O)c3cc(C(=O)NCc4ccccc4)c(=N)n(CCOCCO)c3nc12	25.9µM*	x	i	i	11.6µM*	x
CCSc1nsc(NC(=O)Nc2ccccc2F)n1	16.4µM*	-28.6%	u	16.4µM*	18.4µM*	u
COc1ccc(CNCCC(c2ccc(F)cc2)c2ccc(OC(C)C)cc2)cc1OC (configuration not stated)	14.6µM*	u	u	u	16.4µM*	23.1µM*
Cc1ccc(CN2CC[C@H]3C=CCc4cccc(c43)C2)cc1	20.6µM*	-0.9%	i	i	u	3.7%
CCOc1cc(N2CCOCC2)c(OCC)cc1NC(=O)COc1ccccc1[N+](=O)[O-]	u	-5.7%	i	i	-10.2%	-2.7%
C[C@H](CO)N1C[C@H](C)[C@@H](CN(C)Cc2ccc(Cl)c(Cl)c2)OCCCC[C@H](C)Oc2ccc(NC(=O)CCC(F)(F)F)cc2C1=O	14.6µM*	u	u	i	23.1µM*	-28.1%
CCCC1=C(C(=O)OCC)C(/C=C/c2ccccc2)n2ncnc2N1 (configuration not stated)	12.6µM*	11.2µM*	8.91µM*	u	15.8µM*	22.4µM*
CCN1C(=O)[C@H]2[C@@H](c3ccc(C)cc3)N[C@]3(CCCN(Cc4ccc(F)cc4)C3=O)[C@H]2C1=O	u	0.7%	i	i	u	0.2%
CCOc1ccc(NC(=O)CN(C)C(=O)c2cc3c(s2)CCC3)cc1OCC	u	-8.4%	i	i	u	-1.7%
SMILES	DT40 TDP1 no CPT	HT1080 IDH1KD tx	KB-3-1 tox	KB-V1 MDR tox	DT40 TDP1 CPT	HT1080NT lethal
Cc1ccc(C(=O)O/N=C(\N)Cc2ccc([N+](=O)[O-])cc2)c(Cl)c1	23.1µM*	-1.7%	u	i	u	-4.3%
CCn1c(-c2ccccc2F)nc2cc(C(=O)NCc3ccc(C)o3)cc(NC(C)=O)c21	2.1%	x	x	x	-10.0%	x
Cc1cccc(OCC(=O)N2CCc3ccccc3C2)c1C	u	-10.1%	i	i	u	-3.5%
O=C(Nc1ccc(S(=O)(=O)NC2=NCCCCC2)cc1)c1ccc([N+](=O)[O-])s1	10.3µM*	u	6.51µM*	u	5.17µM*	u
Cc1ccc(C)c(NC(=O)c2ccc3ccccc3n2)c1	u	-5.1%	i	i	u	-8.1%
Cc1cccc(C)c1NC(=O)c1ccc(-c2cc(F)ccc2F)o1	16.4µM*	u	i	i	18.4µM*	u
O=C(NCc1ccccc1CN1CCOCC1)c1ccc(-n2cccn2)cc1	u	-0.9%	i	i	u	-2.4%
COc1ccc(CC(=O)N2N=C(c3ccncc3)CC2(O)C(F)(F)F)cc1 (configuration not stated)	4.61µM*	9.2µM*	i	5.17µM*	5.17µM*	14.6µM*
COc1ccc(C(=O)COC(=O)C(Cc2c[nH]c3ccccc23)NC(=O)c2ccc(C(C)(C)C)cc2)cc1 (configuration not stated)	13µM*	x	i	i	18.4µM*	x
COc1ccccc1C(=O)NCCN1CCC(n2c(=O)[nH]c3ccccc32)CC1	u	26.4%	i	u	u	7.2%
CCOC1=C2CN(S(=O)(=O)c3ccc(Cl)cc3)[C@H](c3ccccc3)C[C@@H]2N(S(=O)(=O)c2ccc(C)cc2)[C@H](c2ccccc2)C1	u	5.1%	i	i	-12.4%	20.9%
COc1cccc(-c2nnc(SCC(=O)Nc3cc(C)on3)n2C)c1	3.2%	9.4%	i	i	11.6%	1.5%
COCCCNC(=O)CN(c1cccc(Cl)c1)S(C)(=O)=O	-8.2%	-12.0%	i	i	1.8%	-2.8%
COc1cc(C)c(Cc2cnc(N)nc2N)cc1OC	13.3µM*	x	i	i	u	x
CCCCCCN1C[C@@H](n2cc(COC(=O)c3ccccc3)nn2)[C@H](O)C[C@@H]1c1ccc(OC)cc1	u	u	u	i	u	u
COc1ccc(-c2noc(C3CCCN(S(=O)(=O)c4ccc(C)c(Cl)c4)C3)n2)cc1OC (configuration not stated)	20.6µM*	25.5%	i	3.66µM*	u	9.1%
Cc1cnc(NC(=O)C2CC(=O)N(c3cccc(Cl)c3)C2)s1 (configuration not stated)	5.8µM*	0.6%	u	20.6µM*	7.31µM*	-1.8%

Screens deposited in PubChem BioAssay by National Center for Advancing Translational Sciences (NCATS).
